About 2,000 (36%) of roughly 5,500 compounds were called active. Roughly 18% stayed inconclusive and do not appear here. No stated cut-off is given here; in the data, active means normalized growth mostly below about 0.91 (no sharp cut-off); inconclusive means no clear call, values can overlap the other calls; inactive means mostly above about 0.92. The list shows a part of the results.
Experiment: chemical genetic growth profiling, strain panel (AID 1159580);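 further: tested at 20 µM; growth read once vehicle control cultures reached saturation at 30 °C; 1 = growth at the plate median or of vehicle wells; lower values mean less growth of the strain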
Details: S. cerevisiae deletion strains, growth OD
[1] = locus YAR019C, strain CDC15, hits give low values
[2] = locus YBL105C, strain PKC1, hits give low values
[3] = locus YBR135W, strain CKS1, hits give low values
[4] = locus YBR136W, strain MEC1, hits give low values
[5] = locus YBR160W, strain CDC28, hits give low values
[6] = locus YDL017W, strain CDC7, hits give low values
[7] = locus YDL028C, strain MPS1, hits give low values
[8] = locus YDL101C, strain DUN1, hits give low values
[9] = locus YDL108W, strain KIN28, hits give low values
[10] = locus YDL132W, strain cdc53, hits give low values
[11] = locus YDL214C, strain PRR2, hits give low values
[12] = locus YDR052C, strain DBF4, hits give low values
[13] = locus YDR054C, strain cdc34, hits give low values
[14] = locus YDR226W, strain ADK1, hits give low values
[15] = locus YDR477W, strain SNF1, hits give low values
[16] = locus YER123W, strain YCK3, hits give low values
[17] = locus YER133W, strain GLC7, hits give low values
[18] = locus YFL009W, strain cdc4, hits give low values
[19] = locus YFL029C, strain CAK1, hits give low values
[20] = locus YFR003C, strain YPI1, hits give low values
[21] = locus YFR019W, strain FAB1, hits give low values
[22] = locus YFR028C, strain CDC14, hits give low values
[23] = locus YGR040W, strain KSS1, hits give low values
[24] = locus YGR052W, strain FMP48, hits give low values
[25] = locus YGR092W, strain DBF2, hits give low values
[26] = locus YHR030C, strain SLT2, hits give low values
[27] = locus YHR079C, strain IRE1, hits give low values
[28] = locus YHR082C, strain KSP1, hits give low values
[29] = locus YHR205W, strain SCH9, hits give low values
[30] = locus YIL147C, strain SLN1, hits give low values
[31] = locus YJL095W, strain BCK1, hits give low values
[32] = locus YJL157C, strain FAR1, hits give low values
[33] = locus YJR016C, strain ILV3, hits give low values
[34] = locus YJR066W, strain TOR1 (second series), hits give low values
[35] = locus YJR066W, strain TOR1, hits give low values
[36] = locus YKL048C, strain ELM1, hits give low values
[37] = locus YKL067W, strain YNK1, hits give low values
[38] = locus YKL101W, strain HSL1, hits give low values
[39] = locus YKL193C, strain SDS22, hits give low values
[40] = locus YKL203C, strain TOR2, hits give low values
[41] = locus YLR113W, strain HOG1, hits give low values
[42] = locus YLR403W, strain SFP1, hits give low values
[43] = locus YML070W, strain DAK1, hits give low values
[44] = locus YMR001C, strain CDC5, hits give low values
[45] = locus YMR205C, strain PFK2 (second series), hits give low values
[46] = locus YMR277W, strain FCP1, hits give low values
[47] = locus YNL006W, strain LST8, hits give low values
[48] = locus YNL020C, strain ARK1, hits give low values
[49] = locus YNL161W, strain CBK1, hits give low values
[50] = locus YNL183C, strain NPR1, hits give low values
[51] = locus YNL207W, strain RIO2, hits give low values
[52] = locus YNL222W, strain SSU72, hits give low values
[53] = locus YOL078W, strain AVO1, hits give low values
[54] = locus YOL136C, strain PFK27, hits give low values
[55] = locus YOR061W, strain CKA2, hits give low values
[56] = locus YOR119C, strain RIO1, hits give low values
[57] = locus YOR231W, strain MKK1, hits give low values
[58] = locus YOR329C, strain SCD5, hits give low values
[59] = locus YPL031C, strain PHO85, hits give low values
[60] = locus YPL153C, strain RAD53, hits give low values
[61] = locus YPL204W, strain HRR25, hits give low values
[62] = locus YPL209C, strain IPL1, hits give low values
[63] = locus YPL256C, strain CLN2, hits give low values
[64] = locus YPR025C, strain CCL1, hits give low values
[65] = locus YPR106W, strain ISR1, hits give low values
[66] = locus YPR111W, strain DBF20, hits give low values
[67] = strain NNK1, hits give low values
[68] = strain TSCII, hits give low values

Measured: normalized growth

CC(C)(Oc1ccc(C2CC2(Cl)Cl)cc1)C(=O)O (stereo not given)
inactive: locus YAL021C, strain ccr4, hits give low values 1 | locus YAL026C, strain drs2, hits give low values 1 | locus YAL030W, strain snc1, hits give low values 1 | locus YAL040C, strain CLN3, hits give low values 0.988 | locus YBL061C, strain skt5, hits give low values 0.997 | locus YBR009C, strain hhf1, hits give low values 0.995 | locus YBR023C, strain chs3, hits give low values 0.992 | locus YBR171W, strain sec66, hits give low values 0.996 | locus YBR231C, strain swc5, hits give low values 0.997 | locus YBR279W, strain paf1, hits give low values 1.02 | locus YCL011C, strain gbp2, hits give low values 1.01 | locus YCL016C, strain dcc1, hits give low values 0.992 | locus YCL061C, strain MRC1 (second series), hits give low values 0.988 | locus YCL061C, strain MRC1, hits give low values 0.99 | locus YCL069W, strain vba3, hits give low values 1.01 | locus YCR088W, strain abp1, hits give low values 0.997 | locus YDL005C, strain med2, hits give low values 0.998 | locus YDL040C, strain nat1, hits give low values 1 | locus YDR001C, strain nth1, hits give low values 1.01 | locus YDR069C, strain doa4, hits give low values 1 | locus YDR137W, strain rgp1, hits give low values 0.964 | locus YDR159W, strain sac3, hits give low values 0.997 | locus YDR195W, strain ref2 0.989 | locus YDR297W, strain sur2, hits give low values 0.998 | locus YDR334W, strain swr1, hits give low values 1 | locus YDR335W, strain msn5, hits give low values 1 | locus YDR392W, strain spt3, hits give low values 0.944 | locus YEL003W, strain gim4, hits give low values 1.02 | locus YEL037C, strain rad23, hits give low values 1.01 | locus YEL061C, strain CIN8 (second series), hits give low values 1.01 | locus YER002W, strain NOP16, hits give low values 0.962 | locus YER015W, strain faa2, hits give low values 0.994 | locus YER016W, strain bim1, hits give low values 1 | locus YER111C, strain swi4, hits give low values 0.998 | locus YER155C, strain BEM2 (second series), hits give low values 1 | locus YFR010W, strain ubp6, hits give low values 0.99 | locus YGL167C, strain pmr1, hits give low values 0.998 | locus YGL173C, strain kem1, hits give low values 1 | locus YGL227W, strain vid30, hits give low values 1 | locus YGL240W, strain doc1, hits give low values 1 | locus YGL253W, strain hxk2, hits give low values 1.01 | locus YHR013C, strain ard1, hits give low values 0.973 | locus YHR027C, strain rpn1, hits give low values 0.995 | locus YHR142W, strain chs7, hits give low values 1 | locus YJL092W, strain hpr5, hits give low values 1.01 | locus YJL095W, strain BCK1 (second series), hits give low values 0.997 | locus YJL115W, strain asf1, hits give low values 0.999 | locus YJL129C, strain trk1, hits give low values 0.987 | locus YJL154C, strain vps35, hits give low values 1.01 | locus YJL164C, strain tpk1, hits give low values 1 | locus YJL166W, strain qcr8, hits give low values 0.985 | locus YJL187C, strain SWE1, hits give low values 0.992 | locus YKL160W, strain elf1, hits give low values 0.978 | locus YKR026C, strain gcn3, hits give low values 0.997 | locus YKR091W, strain srl3, hits give low values 1 | locus YLL001W, strain dnm1, hits give low values 0.968 | locus YLL026W, hits give low values 1 | locus YLL041C, strain sdh2, hits give low values 1.01 | locus YLR027C, strain aat2, hits give low values 0.998 | locus YLR221C, strain rsa3, hits give low values 0.994 | locus YLR258W, strain gsy2, hits give low values 1 | locus YLR262C, strain YPT6 (second series), hits give low values 0.981 | locus YLR320W, strain mms22, hits give low values 0.976 | locus YLR342W, strain FKS1, hits give low values 1 | locus YLR357W, strain rsc2, hits give low values 1.01 | locus YLR370C, strain arc18, hits give low values 1 | locus YLR384C, strain iki3, hits give low values 1 | locus YML120C, strain ndi1, hits give low values 0.985 | locus YMR058W, strain fet3, hits give low values 1 | locus YMR125W, strain sto1, hits give low values 0.996 | locus YMR129W, hits give low values 0.996 | locus YMR205C, strain PFK2, hits give low values 0.973 | locus YMR231W, strain pep5, hits give low values 1 | locus YNL071W, strain lat1, hits give low values 0.998 | locus YNL153C, strain GIM3, hits give low values 1.01 | locus YNL175C, strain NOP13, hits give low values 0.98 | locus YNL197C, strain WHI3, hits give low values 1.08 | locus YNL209W, strain ssb2, hits give low values 1 | locus YNL224C, strain SQS1, hits give low values 0.99 | locus YNL248C, strain rpa49, hits give low values 1 | locus YNL322C, strain KRE1 (second series), hits give low values 0.984 | locus YNR049C, strain mso1, hits give low values 1 | locus YOR001W, strain rrp6, hits give low values 1.02 | locus YOR070C, strain gyp1, hits give low values 0.998 | locus YOR080W, strain dia2, hits give low values 0.988 | locus YOR083W, strain WHI5 (second series), hits give low values 1.01 | locus YOR083W, strain WHI5, hits give low values 0.977 | locus YOR106W, strain vam3, hits give low values 0.972 | locus YOR265W, strain rbl2, hits give low values 1 | locus YOR270C, strain vph1, hits give low values 0.99 | locus YOR290C, strain snf2, hits give low values 1.01 | locus YPL051W, strain arl3, hits give low values 0.994 | locus YPL078C, strain atp4, hits give low values 0.993 | locus YPL106C, strain sse1, hits give low values 0.951 | locus YPL240C, strain hsp82, hits give low values 1.01 | locus YPL241C, strain CIN2, hits give low values 0.984

O=[N+]([O-])c1ccc(Sc2ssc(=S)c2-c2ccccc2)nc1
active: [11] 0.521 | [15] 0.651 | [16] 0.338 | [17] 0.512 | [21] 0.546 | [23] 0.673 | [24] 0.449 | [26] 0.159 | [27] 0.247 | [28] 0.471 | [31] 0.175 | [32] 0.485 | [34] 0.312 | [35] 0.327 | [37] 0.61 | [40] 0.674 | [41] 0.362 | locus YLR133W, strain CKI1, hits give low values 0.626 | [43] 0.371 | [45] 0.722 | [48] 0.624 | [50] 0.256 | locus YNL307C, strain MCK1 (second series), hits give low values 0.633 | [54] 0.376 | [55] 0.664 | [57] 0.229 | [59] 0.57 | [60] 0.537 | [61] 0.422 | [63] 0.3
inactive: [1] 0.922 | [2] 0.946 | [3] 0.943 | [4] 0.952 | [5] 0.947 | [6] 0.954 | [7] 0.953 | [8] 0.961 | [9] 0.953 | [10] 0.956 | [12] 0.968 | [13] 0.918 | [14] 1.01 | [18] 0.948 | [19] 0.922 | [20] 0.958 | [22] 0.97 | [25] 0.617 | [29] 0.782 | [30] 0.956 | locus YJL128C, strain PBS2, hits give low values 1.05 | [33] 0.951 | [36] 0.843 | [38] 0.791 | [39] 0.933 | [42] 0.703 | [44] 0.932 | [46] 0.961 | [47] 0.942 | [49] 0.929 | [51] 0.944 | [52] 0.934 | [53] 0.928 | [56] 0.728 | [58] 0.945 | [62] 0.945 | [64] 0.944 | [65] 0.999 | [66] 0.994 | [67] 0.956 | [68] 0.917

O=C(NNc1ccc(I)cc1)c1cc(Cl)cc(Cl)c1
active: [21] 0.767 | [26] 0.536 | [41] 0.498 | [63] 0.749
inactive: [1] 0.949 | [2] 0.965 | [3] 0.953 | [4] 0.953 | [5] 0.948 | [6] 0.961 | [7] 0.94 | [8] 0.987 | [9] 0.943 | [10] 0.95 | [11] 0.88 | [12] 0.952 | [13] 0.955 | [14] 0.929 | [15] 0.731 | [16] 0.651 | [17] 0.909 | [18] 0.938 | [19] 0.956 | [20] 0.967 | [22] 0.931 | [23] 0.809 | [24] 0.832 | [25] 0.78 | [27] 0.918 | [28] 0.848 | [29] 0.746 | [30] 0.955 | [31] 0.695 | [32] 0.94 | [33] 0.971 | [34] 0.865 | [35] 0.771 | [36] 0.889 | [37] 0.906 | [38] 0.842 | [39] 0.96 | [40] 0.926 | [42] 0.842 | [43] 0.849 | [44] 0.953 | [45] 0.904 | [46] 0.931 | [47] 0.972 | [48] 0.901 | [49] 0.97 | [50] 0.889 | [51] 0.963 | [52] 0.946 | [53] 0.955 | [54] 0.864 | [55] 0.715 | [56] 0.79 | [57] 0.884 | [58] 0.976 | [59] 0.81 | [60] 0.84 | [61] 0.832 | [62] 0.956 | [64] 0.959 | [65] 0.957 | [66] 0.929 | [67] 0.97 | [68] 0.946
